Source: PubChem BioAssay (NCI)
This is part of a sample that, as a whole, favours compounds with a hit. Of some 83,000 tested, about 20% had one in any assay.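 Single-concentration screen, 48 h exposure, 96-well plates. Endpoint: percent growth. Below 10 = active.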 Calls of active or inactive are those of the source.

Tests used:
Assay in all cases: NCI-60 one-dose screen, 48 h (100 = growth as untreated, 0 = no growth, -100 = all killed)
Settings in all cases: 10 µM unless noted
[1] = system: NCI-H23 lung
[2] = system: NCI-H226 lung
[3] = system: NCI-H322M lung
[4] = system: HOP-62 NSCLC
[5] = system: NCI-H460 lung
[6] = system: HOP-92 NSCLC
[7] = system: NCI-H522 lung
[8] = system: A549/ATCC NSCLC
[9] = system: 786-0 renal
[10] = system: COLO 205 colon
[11] = system: DU-145 prostate
[12] = system: K-562 leukemia
[13] = system: MALME-3M melanoma
[14] = system: MDA-MB-231 breast
[15] = system: RXF 393 renal
[16] = system: SF-268 CNS
[17] = system: SF-295 CNS
[18] = system: SF-539 CNS
[19] = system: UACC-257 melanoma
[20] = system: M14 melanoma

Measured: growth

O=C(Nc1ccc(Cl)cc1)c1cc2cc(F)ccc2cc1O
inactive: [3] 18.7% | [4] 12.1% | [9] 15.7% | [10] 69.5% | [11] 26.7% | [12] 11.5% | [15] 13.6% | [16] 23.6% | [17] 31.2% | [18] 17.7% | [20] 15.9%
active: [1] 7.14% | [2] 7.16% | [5] 7.11% | [6] -11.4% | [7] -0.904% | [8] 6.09% | [13] -3.12% | [14] -23.4% | [19] -23.8%

C[n+]1ccccc1/C=C/c1ccc2cccc(O)c2n1
active: [8] 9.6%
inactive: [1] 103% | [2] 86.8% | [3] 136% | [4] 91.1% | [5] 102% | [6] 106% | [7] 99.8% | [9] 104% | [10] 63.3% | [11] 102% | [12] 102% | [13] 146% | [14] 93.3% | [15] 48.4% | [16] 97.1% | [17] 109% | [18] 109% | [19] 97.5% | [20] 103%

C#CCOc1ccc2ncnc(N3CCN(C(=O)CCl)CC3)c2c1
active: [2] -15.9% [8.25 µM] | [7] -59.5% [8.25 µM]
inactive: [1] 93.3% [8.25 µM] | [3] 99.3% [8.25 µM] | [4] 85% [8.25 µM] | [5] 101% [8.25 µM] | [6] 88.7% [8.25 µM] | [8] 100% [8.25 µM] | [9] 94.5% [8.25 µM] | [10] 96.1% [8.25 µM] | [11] 102% [8.25 µM] | [12] 18.9% [8.25 µM] | [13] 92.4% [8.25 µM] | [14] 95.7% [8.25 µM] | [15] 87.2% [8.25 µM] | [16] 68.7% [8.25 µM] | [17] 109% [8.25 µM] | [18] 91.4% [8.25 µM] | [19] 90.8% [8.25 µM] | [20] 61.7% [8.25 µM]

C(=C\c1nccc2c1[nH]c1ccccc12)/c1ccccc1
inactive: [1] 34.3% | [2] 51.6% | [3] 29.9% | [4] 40.7% | [6] 45.4% | [8] 21.4% | [9] 35.8% | [12] 69.2% | [13] 29.4% | [14] 30.7% | [16] 41.8% | [19] 37.5% | [20] 19.8%
active: [5] 4.91% | [7] 4.33% | [10] 3.43% | [11] 9.25% | [15] -44.6% | [17] -32% | [18] 7.92%

Nc1n[nH]c2ccc([C@@H]3Nc4ccc5[nH]ncc5c4[C@H]4C5C=CC(C5)[C@@H]34)cc12 (stereo not given in full)
inactive: [1] 14.1% | [3] 43.8% | [4] 41.8% | [6] 61.2% | [7] 14.3% | [8] 20.1% | [9] 30.3% | [13] 43.1% | [14] 25.5% | [15] 17.8% | [16] 20.3% | [19] 68.6%
active: [2] -6.81% | [5] -10.8% | [10] 2.87% | [11] 8.03% | [12] 8.61% | [17] 1.53% | [18] -31.4% | [20] 4.56%

O=C1c2cc3c(cc2-c2c1c1ccc(F)cc1c(=O)n2C[C@H](O)[C@@H](O)[C@H](O)CO)OCO3
inactive: [3] 13% | [14] 11.1% | [16] 11.2%
active: [1] -31.9% | [2] -17.4% | [4] -7.29% | [5] 3.2% | [6] 6.56% | [7] -22.1% | [8] -33.7% | [9] 4.19% | [10] -31.1% | [11] 2.47% | [12] 9.69% | [13] -54.6% | [15] -47.1% | [17] -0.994% | [18] -44.6% | [19] -44.3% | [20] -14%

CC(O)CN1CC(O)=C(c2nc3ccccc3s2)C1=N (stereo not given)
inactive: [1] 83% | [2] 103% | [3] 111% | [4] 95.2% | [5] 113% | [6] 88.1% | [7] 99.9% | [8] 116% | [9] 100% | [10] 108% | [11] 115% | [12] 105% | [13] 97.6% | [14] 108% | [15] 113% | [16] 108% | [17] 129% | [18] 104% | [19] 119% | [20] 114%
